The list is not random: actives were taken first. Their share in the collection is about 21%.
CHX counter: counter-screen hit for Shiga toxin inhibitors, cycloheximide; cell reporter, cycloheximide protein synthesis inhibition counterscreen; max response, %; 300,000 tested, 12% active; AID 2314; in the data active means max response mostly above about 13%, no sharp cut-off; inactive means mostly below about 14%; further: read at 38.3 µM for the half of the compounds with a filed dose; 0% is about no effect
Pf growth 48h: inhibits P. falciparum growth in the first generation, 48 h. 310,000 tested, 5.9% active. Potency, µM (top dose mostly 28.7 µM), inactives show top-dose activity change, negative = inhibition, most hits filed as inhibitors. P. falciparum luciferase growth in erythrocytes, 48 h; further: potency means the concentration at half of the fitted maximal effect; on the % scale 0 is the no-effect control and ±100 the full control effect
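Parasite viability was followed by luminescence of a genomically integrated firefly luciferase. Cultures held 0.1% parasitemia at 2% hematocrit (final), incubated under 5% CO2 at 37 C.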
Shiga toxin inh: Shiga toxin inhibition | Vero cells, Shiga toxin protein synthesis inhibition reporter | inhibition, % at 38.7 µM | 290,000 tested, 9.2% active | AID 2315; in the data active means inhibition mostly above about 28%, no sharp cut-off; inactive means mostly below about 43%; further: 0% is about no effect
Pf growth 96h: P. falciparum growth inhibition at 96 hour, primary screen for plastid delayed-death inhibitors; P. falciparum luciferase reporter growth, 96 h; Potency, µM (top dose mostly 28.7 µM), inactives show at the highest dose activity change, negative = inhibition, hits mostly inhibitors; 320,000 tested, 6.9% active; AID 504834; further: potency means the concentration at half of the fitted maximal effect; on the % scale 0 is the no-effect control and ±100 the full control effect
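Cell-based qHTS: luciferase-tagged P. falciparum in erythrocytes (2% hematocrit, 0.05% parasitemia final) incubated with compounds for 96 hours, 37 C, 5% CO2; luciferase detection reagent then added and luminescence measured.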
* = called active by the depositor; ? = inconclusive; . = no result given. Unless noted, the call rests on the fitted dose curve; in most records, active means well fitted inhibition curve with a large enough effect; inconclusive means small, poorly fitted or top-dose-only effect, or another doubt; inactive means no such curve, though single readings can be large or run the other way.

SMILES	CHX counter	Pf growth 48h	Shiga toxin inh	Pf growth 96h
COc1ccc(OC)c(-c2cc(C(=O)N3CCc4ccccc4C3)no2)c1	8	22%	-11	9.3µM*
CN(C)S(=O)(=O)c1cccc(NC(=O)c2ccc(N3CCOCC3)c([N+](=O)[O-])c2)c1	4	-8%	18	?
COc1ccccc1CNC(=O)C(=O)c1cn(CC(=O)N2CCCC2)c2ccccc12	20*	?	62*	?
O=C(C1=C[C@@H](C2CCCCC2)C[C@@H](OCc2ccc(CO)cc2)O1)N1CCN(Cc2ccc3c(c2)OCO3)CC1	-3	4.7µM*	-15	13µM*
Cn1cc(CN2CCN(CCc3ccccc3)C(CCO)C2)cn1 (stereo not drawn)	-3	3%	38	87%
CCCCNS(=O)(=O)c1ccc2nc(-c3cccnc3)cc(C(=O)NCC(OC)OC)c2c1	1	3%	-19	4%
COc1ccc(-c2ccc(SCC(=O)NC3CCCCC3)nn2)cc1	9	94%	47	3%
CC(CN1CCCCCC1)C(=O)NN (stereo not drawn)	-3	11%	-8	36%
COc1ccc(OC)c(NC(=O)c2sc3ncnc(N4CCN(c5ccccn5)CC4)c3c2C)c1	-3	8.3µM*	16	?
Oc1cccc2ccc(/C=C/c3c(F)cccc3Cl)nc12	53*	237%	158*	182%
Cn1c(N)c(C(=O)CSc2nnc(Cc3cccs3)n2C2CC2)c(=O)n(C)c1=O	.	5.2µM*	.	3.3µM*
Cc1ccc(NC(=O)c2sc3ccccc3c2Cl)nc1	43*	79%	65*	129%
Cc1ccc(-n2cc(CNC(C)c3cnn(C)c3)c(-c3ccc(F)cc3)n2)cc1 (stereo not drawn)	-2	?	-17	?
COc1ccc(-c2csc(NC3CCCCC3)n2)c(OC)c1	26*	9.3µM*	60*	?
Cc1ccc(NC2=NCC(=O)N2Cc2cccs2)cc1C	29*	-13%	24	?
O=C1C=C(O)c2cccc3cccc1c23	1	4%	.	?
COc1cccc(C(=O)CSc2nnnn2C2CCCCC2)c1	28*	.	59*	67%
CCCn1c(SCC(=O)NCc2ccccc2Cl)n[nH]c1=O	19	20%	-32	-4%
COc1ccc(CN(CC2CCCO2)C(=O)c2cc3sccc3n2C)c(OC)c1 (stereo not drawn)	8	?	-4	0%
CCOC(=O)N1CCN(C(=O)c2ccccc2NS(=O)(=O)c2ccc(C)cc2)CC1	1	-6%	-5	?
COc1cccc2cc(C(=O)Nc3cccc(C)n3)c(=O)oc12	77*	.	66*	-8%
COc1ccc(C2=Nn3c(nnc3-c3ccc(OC)cc3OC)SC2)c(OC)c1	-4	.	-9	.
Cn1c(SCc2ccc(F)cc2)nnc1-c1cnccn1	20*	24%	61*	20%
CC(C)(C)c1ccc(C(=O)NCC(=O)N2CCC3(CC2)NCCc2[nH]cnc23)cc1	-2	24%	-5	15%
CN1C(=O)c2ccc(C(=O)Nc3ccccc3O)cc2C1=O	1	5%	6	?
SMILES	CHX counter	Pf growth 48h	Shiga toxin inh	Pf growth 96h
Fc1ccc(/C=N\Nc2cccc(F)c2)cc1	-2	9%	-9	-9%
Cc1ccc(NC(=O)CCCn2nc(C)c3c(C)n(-c4ccccc4)nc3c2=O)c(Cl)c1	-3	?	28	43%
CCC(=O)N/C(N)=N/c1nc2ccccc2o1	61*	81%	85*	160%
Cc1ccccc1-c1noc(C23CC4CC(CC(C4)C2)C3)n1	-1	.	-5	-13%
CCC(=O)Nc1cccc(NC(C)=O)c1	-3	.	-6	8%
c1ccc2c(c1)oc1c(N3CCOCC3)ncnc12	9.8*	45%	3	?
CSc1nnc2n(C)c3c(c(=O)n12)C1(CCCC1)Cc1ccccc1-3	1	?	-8	10µM*
COc1ccc(CNc2nc3c(c(C(F)(F)F)n2)CCCCC3)cc1	-3	-22%	3	1%
Cc1ccccc1-c1noc(-c2ccc(Cl)cc2)n1	24*	133%	26	?
COc1cccc2cc(-c3nnc(-c4ccccc4)o3)c(=O)oc12	39*	23%	87*	8.3µM*
COc1ccc(-c2nn(-c3ccccc3)cc2/C=C2/SC(=S)N(CCC(=O)O)C2=O)c(C)c1	-3	-2%	-15	5.9µM*
c1ccc(N2CC3CCc4ccccc4C3=N2)cc1 (stereo not drawn)	39*	148%	64*	147%
O=C(NCCC1=CCCCC1)c1c(O)nc2sccn2c1=O	.	12µM*	.	?
Cc1noc(C)c1C(=O)N1CCCC(Nc2ccc(C(C)C)cc2)C1 (stereo not drawn)	15	0%	-12	44%
CCCOc1ccc2cc(C(=O)NCc3ccccc3)c(=O)oc2c1	6	-12%	4	-5%
Cn1cc(CNC(=O)C2CCC(=O)N(Cc3ccccc3F)C2)cn1 (stereo not drawn)	-2	2%	-5	?
O=C(NCC(=O)N(Cc1ccccc1)C(C(=O)NC1CCCC1)c1ccco1)c1ccco1 (stereo not drawn)	5	-3%	26	5.2µM*
COc1ccccc1-c1nnc(NC(=O)C(C)SC2=NCCS2)s1 (stereo not drawn)	-2	.	-4	?
CSCC[C@H](NC(=O)[C@H](CO)NC(=O)[C@H](Cc1ccc(O)cc1)NC(=O)[C@@H](N)CO)C(=O)N[C@@H](CCC(=O)O)C(=O)N[C@@H](Cc1cnc[nH]1)C(=O)N[C@@H](Cc1ccccc1)C(=O)N[C@@H](CCCNC(=N)N)C(=O)N[C@@H](Cc1c[nH]c2ccccc12)C(=O)NCC(=O)N[C@@H](CCCCN)C(=O)N1CCC[C@H]1C(=O)N[C@H](C(=O)NCC(=O)N[C@@H](CCCCN)C(=O)N[C@@H](CCCCN)C(=O)N[C@@H](CCCNC(=N)N)C(=O)N[C@@H](CCCNC(=N)N)C(=O)N1CCC[C@H]1C(=O)N[C@H](C(=O)N[C@@H](CCCCN)C(=O)N[C@H](C(=O)N[C@@H](Cc1ccc(O)cc1)C(=O)N1CCC[C@H]1C(=O)O)C(C)C)C(C)C)C(C)C	-7	.	-6	.
COc1ccc(-c2cc3c(nn2)-c2ccccc2C3=O)cc1	-4	19%	-25	1.9µM*
O=C(NCc1ccccn1)C(C(=O)c1cccc([N+](=O)[O-])c1)n1cc(Cl)ccc1=O (stereo not drawn)	12	8%	25	41%
CC(C)=C(NC(=O)c1ccccc1)C(=O)Nc1ccc(C(=O)O)cc1	-2	11%	-1	14%

From PubChem
